# Measured values as given in PubChem BioAssay (Tox21).
# Values without a mark were called inactive. Inconclusive results are not listed. Calls of active or inactive are those of the source. Calls come from the whole dose curve; as a rule, active = well fitted cell-killing curve with a large enough effect in the repeat runs; inconclusive = weak or mixed curves, or effect the other way; inactive = flat fitted curve, though single readings scatter.
# Assay: qHTS assay to identify small molecule HDAC inhibitors - cell viability counter screen (AID 1259365)
# Conditions: HCT-116 viability, CellTiter-Glo ATP luminescence, 2 h; series mostly up to 92.4 µM; activity change, negative = cytotoxicity: at the top concentration
# Procedure, shortened: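 Measured quantity is CellTiter-Glo luminescence from wild-type HCT-116 cells after compound incubation of 2hr at 37C, 5% CO2; reagent developed 30min at room temperature.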
# % is set by controls: 0 for no effect and ±100 for the full control effect.
# Note: nearly all actives have a fitted effect of over 50% in size.
row,SMILES,"activity change, negative = cytotoxicity"
1,CCCCCO,0.428%
2,O=[N+]([O-])c1ccccc1CCO,2.57%
3,CC(O)C(C)O (stereo not given),0.813%
4,c1ccc(CN(Cc2ccccc2)Cc2ccccc2)cc1,-10.1%
5,CC(CCl)OC(C)CCl (stereo not given),3.54%
6,CCC(=O)O[C@]1(C(=O)COC)[C@@H](C)C[C@H]2[C@@H]3CCC4=CC(=O)C=C[C@]4(C)C3(F)[C@@H](O)C[C@@]21C (stereo not given in full),1.82% [at 42.5 µM]
7,Clc1ccccc1-c1nc(-c2ccncc2)no1,-5.77% [at 42.5 µM]
8,C=CC(C)(O)CC/C=C(/C)CCC=C(C)C (stereo not given),-4.9%
9,CCOc1ccccc1O,-3.19%
10,C[Si](C)(C)O[Si](C)(C)O[Si](C)(C)C,1.28%
11,CC(=O)S[C@H](C(=O)N[C@H]1Cc2ccccc2[C@H]2CCC[C@@H](C(=O)O)N2C1=O)C(C)C,2.16%
12,CC/C=C/CCO,0.483%
13,COC(=O)C(C)(C)C,1.76%
14,S=c1[nH][nH]c(=S)s1,-4.03%
15,Cc1cc(C)n(CO)n1,3.17%
16,O=C(O)c1ccccc1-n1cc(C(=O)O)c(=O)c2cc(Nc3c(F)cc(F)cc3Cl)c(Cl)cc21,3.14%
17,CCC(C)CCCC(C)(C)O (stereo not given),2.65%
18,CCCCCCCCCCCCCCCCN,-0.0244% [at 42.5 µM]

row,SMILES,"activity change, negative = cytotoxicity"
1,COc1ccc(/C=C/S(=O)(=O)NC(=O)c2ccc(C)cc2Cl)cc1,1.07%
2,N#Cc1ccc(CC(=O)c2cccc(C(F)(F)F)c2)cc1,-7.98%
3,O=C(O)c1cc(C(=O)O)cc([N+](=O)[O-])c1,0.0928%
4,CCCCC(CC)COCCC#N (stereo not given),-1.25%
5,O=C1c2ccccc2C(=O)C1c1ccc2ccccc2n1,-9.14% [at 42.5 µM]
6,CCc1cnc(C(=O)O)c(C(=O)O)c1,2.32%
7,O=[N+]([O-])c1ccc(Cl)cc1Cl,2.03%
8,CCCCCC1CCC(=O)O1 (stereo not given),-5.56%
9,Nc1nc(Cl)nc2c1ncn2[C@H]1C[C@H](O)[C@@H](CO)O1,-0.0165%
10,O=Cc1ccc([N+](=O)[O-])cc1,6.37%
11,C=CC(O)CCCCC (stereo not given),-0.765%
12,Nc1ccccc1Nc1ccccc1,1.52%
13,FC1(F)C(F)(F)C(F)(F)C2(F)C(F)(C1(F)F)C(F)(F)C(F)(F)C1(F)C(F)(F)C(F)(F)C(F)(F)C(F)(F)C12F (stereo not given),0.616%
14,C=C[Si]1(C)O[Si](C)(C=C)O[Si](C)(C=C)O[Si](C)(C=C)O1 (stereo not given),2.18%
15,OCCOc1cccc(OCCO)c1,1.13%
16,O=C(O)COCC(=O)O,4.88%
17,CCCCCCCCCC(C)C=O (stereo not given),3.09%
18,CC(C)CCCCCCCOC(=O)c1ccc(C(=O)OCCCCCCCC(C)C)c(C(=O)OCCCCCCCC(C)C)c1,0.581%

# Assay: qHTS assay to identify small molecule agonists of the sonic hedgehog signaling (Shh) pathway - cell viability counter screen (AID 1259366); note: potency is the fitted concentration of half-maximal effect
# Conditions: NIH/3T3 Gli1-Luc viability, CellTiter-Fluor, 24 h; series mostly up to 92.4 µM; viability change, negative = cytotoxic: at the top concentration
# Procedure, shortened: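 In quantitative high-throughput format, 3T3 Gli1-Luc cells were exposed to compounds for 24hr and multiplexed for viability using CellTiter-Fluor, incubated 1hr at 37C before the fluorescence read.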
SMILES,"viability change, negative = cytotoxic",Potency
CCCCCO,-8.81%,
O=[N+]([O-])c1ccccc1CCO,8.37%,
CC(O)C(C)O (stereo not given),0.489%,
c1ccc(CN(Cc2ccccc2)Cc2ccccc2)cc1,7.54%,
CC(CCl)OC(C)CCl (stereo not given),1.67%,
CCC(=O)O[C@]1(C(=O)COC)[C@@H](C)C[C@H]2[C@@H]3CCC4=CC(=O)C=C[C@]4(C)C3(F)[C@@H](O)C[C@@]21C (stereo not given in full),21.2% [at 42.5 µM],
Clc1ccccc1-c1nc(-c2ccncc2)no1,6.75% [at 42.5 µM],
C=CC(C)(O)CC/C=C(/C)CCC=C(C)C (stereo not given),-1.56%,
CCOc1ccccc1O,0.273%,
C[Si](C)(C)O[Si](C)(C)O[Si](C)(C)C,-1.58%,
CC(=O)S[C@H](C(=O)N[C@H]1Cc2ccccc2[C@H]2CCC[C@@H](C(=O)O)N2C1=O)C(C)C,1.21%,
CC/C=C/CCO,-0.461%,
COC(=O)C(C)(C)C,1.21%,
S=c1[nH][nH]c(=S)s1,8.53%,
Cc1cc(C)n(CO)n1,2.34%,
O=C(O)c1ccccc1-n1cc(C(=O)O)c(=O)c2cc(Nc3c(F)cc(F)cc3Cl)c(Cl)cc21,10.2%,
CC(=O)OCC(=O)[C@@]1(O)CC[C@H]2[C@@H]3CCC4=CC(=O)C=C[C@]4(C)[C@@]3(F)[C@@H](O)C[C@@]21C,18.2% [at 42.5 µM],
CCC(C)CCCC(C)(C)O (stereo not given),2.33%,
CCCCCCCCCCCCCCCCN,1.22% [at 42.5 µM],
COc1ccc(/C=C/S(=O)(=O)NC(=O)c2ccc(C)cc2Cl)cc1,-1.21%,

SMILES,"viability change, negative = cytotoxic",Potency
N#Cc1ccc(CC(=O)c2cccc(C(F)(F)F)c2)cc1,8.4%,
Cc1cccc(C)c1NC(=O)CN1CCCC1,-0.0464% [at 42.5 µM],
Cc1c(Nc2ncccc2C(=O)O)cccc1C(F)(F)F,2.67% [at 42.5 µM],
O=C(O)c1cc(C(=O)O)cc([N+](=O)[O-])c1,0.478%,
CCCCC(CC)COCCC#N (stereo not given),5.06%,
O=C1c2ccccc2C(=O)C1c1ccc2ccccc2n1,-7.54% [at 42.5 µM],
CCc1cnc(C(=O)O)c(C(=O)O)c1,6.08%,
O=[N+]([O-])c1ccc(Cl)cc1Cl,0.151%,
CCCCCC1CCC(=O)O1 (stereo not given),2.2%,
Nc1nc(Cl)nc2c1ncn2[C@H]1C[C@H](O)[C@@H](CO)O1,19%,
O=Cc1ccc([N+](=O)[O-])cc1,-3.23%,
C=CC(O)CCCCC (stereo not given),1.46%,
Nc1ccccc1Nc1ccccc1,,68.8 µM (active)
FC1(F)C(F)(F)C(F)(F)C2(F)C(F)(C1(F)F)C(F)(F)C(F)(F)C1(F)C(F)(F)C(F)(F)C(F)(F)C(F)(F)C12F (stereo not given),-0.0811%,
C=C[Si]1(C)O[Si](C)(C=C)O[Si](C)(C=C)O[Si](C)(C=C)O1 (stereo not given),13.7%,
OCCOc1cccc(OCCO)c1,2.27%,
O=C(O)COCC(=O)O,-1.73%,
CCCCCCCCCC(C)C=O (stereo not given),0.946%,
CC(C)CCCCCCCOC(=O)c1ccc(C(=O)OCCCCCCCC(C)C)c(C(=O)OCCCCCCCC(C)C)c1,-7.65%,
